Assay results reported in PubChem BioAssay.
The source made the active and inactive calls.

What was measured:
[1] = tested on: Human papillomavirus type 1a protein E7 (residues 44-93); test: HPV1a E7 fragment binders on microarrays, primary screen, biochemical, small-molecule microarray, residues 44-93, 635 nm fluorescence (AID 1108); conditions: small-molecule microarray binding, fluorescence 635 nm; higher = more signal;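 note: E7 fragment applied at 1 µg/mL in TBST for 1 h at 4 C; score combines spot fluorescence with its signal to noise ratio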
[2] = modulators of HCV replicon luciferase signal, primary screen, HCV replication inhibitor project, Huh7 cells, luciferase reporter (AID 1109); conditions: 48 h, higher = more signal;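 note: huh7 hepatoma cells harbouring a luciferase neomycin HCV replicon reporter; luciferase luminescence as measure of HCV replicon replication; test concentration not given here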
[3] = biological target: Left-right determination factor 2 (Homo sapiens) (UniProt O00292); test: LEFTY2 binders on small-molecule microarrays, primary screen, biochemical, small-molecule microarray, 635 nm fluorescence scan (AID 1110); conditions: LEFTY2 binding, higher = more signal
[4] = biological target: Calmodulin-1 (Homo sapiens) (UniProt P0DP23); test: CALM1 binders on microarrays, EGTA buffer, profiling panel, biochemical, small-molecule microarray, Cy5-labelled CALM1 (AID 1111); conditions: Cy5-CALM1 binding fluorescence, higher = more signal;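 note: labelled calmodulin applied in Tris saline Tween buffer holding calcium plus EGTA and DTT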
[5] = biological target: Calmodulin-1 (Homo sapiens) (UniProt P0DP23); test: calcium-bound CALM1 binders on microarrays, profiling panel, artefact control for SMM control-protein annotation, biochemical, small-molecule microarray, Cy5-labelled CALM1, plus calcium (AID 1112); conditions: Cy5-CALM1 binding fluorescence, higher = more signal;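 note: score merges spot fluorescence with signal to noise from triplicate slides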
[6] = small-molecule microarray binders of probe aWnt5a, primary screen, biochemical, biotinylated probe, 635/667 nm fluorescence (AID 1113); conditions: higher = more signal;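 note: score merges 667 nm fluorescence intensity with signal-to-noise per printed feature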
[7] = small-molecule microarray binders of probe aShh, primary screen, biochemical, biotinylated probe, 635/667 nm fluorescence (AID 1114); conditions: higher = more signal;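 note: probe is biotin-labelled aShh protein from a stem cell growth factor screen; measures binding of labelled protein to compounds printed on the slide; score merges feature fluorescence at 667 nm with signal-to-noise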
[8] = small-molecule microarray binders of probe aNog, primary screen, biochemical, biotinylated probe, 635/667 nm fluorescence (AID 1115); conditions: higher = more signal;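 note: probe is biotinylated aNog protein used at 0.15 µg/mL for 1 h at 4 C; z-score combines 667 nm fluorescence of each spot with its signal to noise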
[9] = biological target: Torsin-1A-interacting protein 1 (Homo sapiens) (UniProt Q5JTV8); test: LAP1 binders from COS7 cell lysate, primary screen, small-molecule microarray, 635/667 nm fluorescence (AID 1116); conditions: COS7-hLAP1 lysate binding, 635 nm fluorescence, higher = more signal
[10] = biological target: Alpha-bungarotoxin (Bungarus multicinctus) (UniProt P60615); test: alpha-bungarotoxin binders on microarray, profiling panel, artefact control for SMM control protein annotation, biochemical, small-molecule microarray, Alexa647 label, 635/667 nm fluorescence (AID 1117); conditions: alpha-BTX-A647 binding fluorescence, higher = more signal
Albumin (Bos taurus) = Albumin (Bos taurus) (UniProt P02769); test: bovine serum albumin binders on microarray, profiling panel, artefact control for SMM control protein annotation, biochemical, small-molecule microarray, Alexa647 label, 635/667 nm fluorescence (AID 1118); conditions: BSA-A647 binding, fluorescence 635 nm, higher = more signal;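 note: score merges 667 nm emission intensity and signal-to-noise per printed compound spot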
[11] = small-molecule microarray binders of probe aXIP, primary screen, biochemical, NeuroSMM set, 635/667 nm fluorescence (AID 1119); conditions: higher = more signal, called active from +8 up or from −8 down;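 note: probe is the protein aXip251-270 applied at 1 µg/mL to compound-printed slides; binding of probe to printed compounds measured as 667 nm fluorescence plus signal to noise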
[12] = small-molecule binders of probe aNOTCH3, primary screen, biochemical, small-molecule microarray, 635/667 nm fluorescence (AID 1120); conditions: higher = more signal;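 note: probe is a biotin-tagged antibody raised against NOTCH3 rather than NOTCH3 protein; score merges spot fluorescence near 667 nm with spot signal to noise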
[13] = small-molecule binders of probe aNOTCH2, primary screen, biochemical, small-molecule microarray, 635/667 nm fluorescence (AID 1121); conditions: higher = more signal;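 note: score merges feature fluorescence read at 667 nm with its signal to noise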
[14] = biological target: Carbonic anhydrase 2 (Homo sapiens) (UniProt P00918); test: CAII small-molecule binders, profiling panel, biochemical, small-molecule microarray, Alexa647-labelled CAII (AID 1122); conditions: CAII-A647 binding fluorescence, higher = more signal
[15] = COS7 lysate on small-molecule microarray, probe aHis, 635 nm (AID 1123); conditions: COS7 cell lysate, fluorescence, higher = more signal;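 note: z-score combines 667nm fluorescence intensity with signal-to-noise per printed compound spot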
[16] = compound binding in COS7 lysate, probe aLAP1, primary screen, cell lysate, small-molecule microarray (AID 1124); conditions: probe aLAP1, fluorescence, higher = more signal;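 note: lysate comes from COS7 cells expressing LAP1 and is applied at 0.3 µg/mL; score merges spot fluorescence near 667 nm with signal-to-noise over triplicate slides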
Sam68 (KHDRBS1) = test: Sam68 small-molecule binders, primary screen, biochemical, small-molecule microarray, 635 nm fluorescence (AID 1125); conditions: small-molecule microarray binding, higher = more signal;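 note: score merges 667 nm channel intensity with signal to noise over triplicate slides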
[17] = tested on: Chordin-like protein 2 (CHRDL2); test: CHRDL2 small-molecule binders, primary screen, biochemical, small-molecule microarray, 635 nm fluorescence (AID 1126); conditions: small-molecule microarray binding, fluorescence 635 nm; higher = more signal;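 note: printed compound slides probed with Chrdl2 protein at 4 µg/mL for 1 h at 4 C; score merges 667 nm emission intensity with signal to noise over three replicate slides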
[18] = biological target: Concanavalin-A (Canavalia ensiformis) (UniProt P02866); test: ConA small-molecule binders, primary screen, artefact control for SMM control protein annotation, biochemical, small-molecule microarray, Alexa647 label, 635 nm (AID 1127); conditions: ConA-A647 binding fluorescence, higher = more signal;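 note: z combines 667 nm emission intensity with signal-to-noise across three replicate slides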
Chain of Concanavalin-A (Canavalia ensiformis) (P02866 whole entry, looked up): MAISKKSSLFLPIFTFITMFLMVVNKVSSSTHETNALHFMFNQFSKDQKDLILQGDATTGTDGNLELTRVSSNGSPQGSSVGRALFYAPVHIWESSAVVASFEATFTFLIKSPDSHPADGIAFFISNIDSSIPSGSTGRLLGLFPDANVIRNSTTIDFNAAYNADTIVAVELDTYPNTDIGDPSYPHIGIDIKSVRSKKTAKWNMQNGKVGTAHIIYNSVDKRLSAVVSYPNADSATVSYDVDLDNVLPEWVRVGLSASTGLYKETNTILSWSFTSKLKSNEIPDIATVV

Chain of Left-right determination factor 2 (Homo sapiens) (O00292 whole entry, looked up): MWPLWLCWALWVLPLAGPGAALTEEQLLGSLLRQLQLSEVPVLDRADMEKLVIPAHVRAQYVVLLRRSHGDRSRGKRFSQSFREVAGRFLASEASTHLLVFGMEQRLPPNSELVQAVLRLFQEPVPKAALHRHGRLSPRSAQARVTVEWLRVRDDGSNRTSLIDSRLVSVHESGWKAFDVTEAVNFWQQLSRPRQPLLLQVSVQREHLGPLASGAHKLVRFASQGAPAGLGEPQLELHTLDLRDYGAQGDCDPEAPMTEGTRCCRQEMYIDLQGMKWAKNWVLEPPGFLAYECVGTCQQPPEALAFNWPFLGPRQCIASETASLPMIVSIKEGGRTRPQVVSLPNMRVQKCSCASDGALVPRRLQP
Chain of Torsin-1A-interacting protein 1 (Homo sapiens) (Q5JTV8 whole entry, looked up): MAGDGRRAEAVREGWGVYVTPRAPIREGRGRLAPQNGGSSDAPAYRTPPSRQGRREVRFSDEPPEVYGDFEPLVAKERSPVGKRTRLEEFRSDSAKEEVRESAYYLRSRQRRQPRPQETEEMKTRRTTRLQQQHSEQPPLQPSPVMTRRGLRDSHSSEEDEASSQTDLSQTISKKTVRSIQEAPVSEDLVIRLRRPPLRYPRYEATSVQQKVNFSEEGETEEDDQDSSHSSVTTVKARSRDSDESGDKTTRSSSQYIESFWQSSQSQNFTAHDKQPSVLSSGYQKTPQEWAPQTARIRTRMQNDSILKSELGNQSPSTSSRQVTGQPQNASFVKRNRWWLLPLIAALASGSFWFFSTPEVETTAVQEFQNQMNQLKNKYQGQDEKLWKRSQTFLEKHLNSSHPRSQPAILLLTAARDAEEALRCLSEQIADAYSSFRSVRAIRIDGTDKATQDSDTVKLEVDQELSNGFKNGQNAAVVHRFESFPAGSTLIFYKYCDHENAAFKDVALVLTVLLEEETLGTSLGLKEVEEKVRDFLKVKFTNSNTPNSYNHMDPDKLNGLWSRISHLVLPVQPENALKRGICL
Chain of Albumin (Bos taurus) (P02769 whole entry, looked up): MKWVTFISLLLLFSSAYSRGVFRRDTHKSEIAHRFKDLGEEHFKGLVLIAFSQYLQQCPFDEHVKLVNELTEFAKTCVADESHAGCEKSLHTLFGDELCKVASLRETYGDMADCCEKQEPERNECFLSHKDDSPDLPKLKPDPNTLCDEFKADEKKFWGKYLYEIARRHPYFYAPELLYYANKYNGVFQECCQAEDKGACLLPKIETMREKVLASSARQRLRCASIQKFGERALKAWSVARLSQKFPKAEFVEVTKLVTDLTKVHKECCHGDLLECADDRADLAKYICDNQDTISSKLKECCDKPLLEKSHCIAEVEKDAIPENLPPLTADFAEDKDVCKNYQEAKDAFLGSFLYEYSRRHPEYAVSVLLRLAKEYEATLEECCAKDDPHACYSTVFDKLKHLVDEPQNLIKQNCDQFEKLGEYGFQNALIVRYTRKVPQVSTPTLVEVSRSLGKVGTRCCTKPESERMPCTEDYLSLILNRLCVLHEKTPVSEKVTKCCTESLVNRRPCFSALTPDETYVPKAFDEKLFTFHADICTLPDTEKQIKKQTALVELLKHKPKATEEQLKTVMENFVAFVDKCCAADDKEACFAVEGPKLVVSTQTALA
Chain of Alpha-bungarotoxin (Bungarus multicinctus) (P60615 whole entry, looked up): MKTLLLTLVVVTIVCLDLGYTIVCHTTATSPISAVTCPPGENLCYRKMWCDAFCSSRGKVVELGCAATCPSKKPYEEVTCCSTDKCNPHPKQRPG

| Compound | composite z-score [1] | z-score [2] | composite z-score [3] | composite z-score [4] | composite z-score [5] | composite z-score [6] | composite z-score [7] | composite z-score [8] | composite z-score [9] | composite z-score [10] | composite z-score (Albumin (Bos taurus)) | composite Z-score [11] | composite z-score [12] | composite z-score [13] | composite z-score [14] | composite z-score [15] | composite z-score [16] | composite z-score (Sam68 (KHDRBS1)) | composite z-score [17] | composite z-score [18] |
| --- | --- | --- | --- | --- | --- | --- | --- | --- | --- | --- | --- | --- | --- | --- | --- | --- | --- | --- | --- | --- |
| COc1cc2c(cc1OC)CN(C(=O)[C@@H]1[C@H]3C(=O)O[C@H](c4ccccc4)[C@H](c4ccccc4)N3[C@H](c3ccc(OCCO)cc3)[C@@]13C(=O)Nc1ccccc13)CC2 | 1.44 | -1.68 | 0.351 | 1.04 | 0.0568 | 0.133 | 0.0328 | -0.592 | 1.14 | 1.91 | 0.299 | 0.817 (inactive) | 0.131 | -0.114 | 0.634 | 2.25 | 0.141 | 1.31 | 0.508 | 1.15 |
| COCCOC(=O)N1C(=O)[C@@]2(c3cc(C#CC4=CCCCC4)ccc31)[C@H](c1ccc(OCCO)cc1)N1[C@H](c3ccccc3)[C@H](c3ccccc3)OC(=O)[C@H]1[C@@H]2C(=O)NC[C@H](O)c1ccccc1 | 1.33 | -1.88 | 0.958 | 0.868 | 0.458 | -0.0297 | 0.107 | 0.802 | 1.06 | 1.19 | -0.298 | 0.193 (inactive) | 0.164 | 0.0629 | 0.326 | 1.22 | 0.875 | 1.31 | 1.41 | 1.12 |
| Cc1ccc(S[C@]2(C(=O)O)CC(=O)N(Cc3ccccc3Cl)[C@@H]2c2ccc(CO)cc2I)cc1 | -0.455 | -1.77 | 0.0515 | -0.326 | -0.952 | -0.483 | 0.209 | -1.13 | -0.421 | -0.338 | 0.0877 | -0.648 (inactive) | -0.515 | -0.269 | 0.31 | 0.546 | -0.635 | 0.409 | -0.0996 | -0.1 |
| CN1C(=O)C2C=CC(C(O)COCc3ccccc3)N(N(c3ccccc3)c3ccccc3)C2C1=O (stereo not given) | 1.31 | -1.4 | -0.142 | 1.41 | 0.667 | 0.0915 | 0.204 | 0.773 | 0.454 | 0.458 | 0.319 | 0.453 (inactive) | 0.227 | -0.0173 | 0.412 | 1.62 | 0.0687 | 1.05 | -0.571 | 0.671 |
| C=CC[C@@]1(C(=O)N2CCOCC2)N=C(c2ccc(OCCCO)cc2)O[C@@H]1c1ccccc1CN=[N+]=[N-] | 1.44 | -2.04 | 0.898 | 1.9 | 0.365 | 0.0998 | 0.191 | -0.333 | 1.72 | 0.943 | 0.774 | 0.28 (inactive) | 0.405 | 0.083 | 0.527 | 2.89 | 1.41 | 1.33 | -0.186 | 1.16 |
| CCCCCCc1nc(-c2cc(C)c(OC)c(C)c2)c(C)c2c1[Si](C(C)C)(C(C)C)OC2 | -0.226 | 0.791 | -0.0571 | -0.357 | 0.34 | -0.0445 | 0.184 | 0.116 | -0.116 | -0.0116 | -0.58 | 0.792 (inactive) | -0.165 | -0.209 | -0.146 | 0.0188 | -0.373 | -0.611 | 0.574 | -0.112 |
| COCCOC(=O)N1C(=O)[C@@]2(c3cc(C#CC4=CCCCC4)ccc31)[C@H](c1ccc(OCCO)cc1)N1[C@H](c3ccccc3)[C@H](c3ccccc3)OC(=O)[C@H]1[C@@H]2C(=O)N1CCN(c2ncccn2)CC1 | 1.05 | -0.807 | 0.671 | 0.623 | 0.189 | -0.034 | -0.0146 | 0.759 | 0.835 | 0.418 | 0.737 | -0.648 (inactive) | 0.0596 | -0.158 | 0.425 | 0.477 | 0.677 | 1.31 | 0.48 | 0.713 |
| OCCCC1=CC(c2ccc(CN3CCCC3)cc2)N(Cc2sc3ccccc3c2Cl)CC1 (stereo not given) | 1.32 | -4.17 | 0.758 | 0.325 | -0.585 | -0.113 | 0.0899 | 0.507 | -0.0337 | 0.827 | -0.38 | -0.404 (inactive) | 0.191 | -0.0293 | 0.483 | 0.504 | -0.456 | 0.982 | 0.608 | 0.913 |
| COC(=O)CCCCCCC(=O)Nc1ccc(NC(=O)CCCC[P+](c2ccccc2)(c2ccccc2)c2ccccc2)cc1 | -0.0924 | 0.319 | 0.749 | -0.0302 | -0.516 | -0.0751 | -0.147 | -0.209 | 0.533 | -0.573 | -0.637 | 0.0895 (inactive) | 0.116 | -0.134 | -0.281 | -0.478 | 0.116 | 0.559 | 1.26 | 0.0666 |
| C=C[C@@H](COC(C)=O)N(C(=O)OC(C)(C)C)S(=O)(=O)c1ccc(Br)cc1 | 0.789 | 0.429 | 1.27 | 0.486 | 0.367 | 0.0973 | -0.141 | -0.0317 | 1.06 | 1.32 | 0.321 | 0.388 (inactive) | 0.0494 | -0.0401 | 0.646 | 0.155 | -0.101 | 0.827 | 1.4 | 1.12 |
| CCCC[C@@H]1C[C@H]1[C@@H](NC(=O)Cc1ccccc1)c1ccc(-c2ccccc2)cc1 | 1.24 | -0.783 | -0.319 | 0.538 | 0.588 | -0.0276 | 0.0098 | -0.0503 | 0.487 | 0.263 | 0.83 | 0.378 (inactive) | -0.006 | -0.0242 | 0.66 | 2.02 | -0.273 | 0.214 | -0.436 | 0.453 |
